KCNH2 3.1 inh = KCNH2 3.1 (human) potassium channel inhibition. 340,000 tested, 0.95% active. activity change, % (tested at about 1.8 µM). U2OS KCNH2 3.1, thallium flux FluxOr; active compounds read low;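 active = maximum activity change below -70%; inconclusive = maximum activity change from -70% to -50%; inactive = maximum activity change above -50%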;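 note: thallium influx rate constant from kinetic fluorescence after stimulation buffer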
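We transduce U2OS cells with the mutant 3.1 virus, culture them overnight, load FluxOr with Red40 quencher for 45 min, then add stimulation buffer and read kinetically for 2 min to derive a normalized rate constant.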
hERG WT inh = blocks the wildtype human KCNH2 potassium channel. AID 720551. U2OS, BacMam KCNH2, thallium flux FluxOr; active compounds read low. activity change, % at 1.84 µM. Q12809. 340,000 tested, 0.37% active;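 active = maximum activity change below -70%; inconclusive = maximum activity change between -70% and -50%; inactive = maximum activity change above -50%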
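U2OS cells transduced with wild-type KCNH2 virus are loaded with FluxOr dye for 45 min, and thallium flux is measured in kinetic reads before and after stimulation buffer. Rate constants are normalized to DMSO controls.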
KinaseGlo FLuc = Kinase-Glo luciferase inhibition (counter-screen); Q27757; Kinase-Glo luciferase, ATP luminescence, 8 min; Potency, µM (titrated, usually from 38.3 µM), inactives show top-dose activity change, negative = inhibition, hits mostly inhibitors; 200,000 tested, 0.28% active; active = well fitted inhibition curve with a large enough effect; inconclusive = small, poorly fitted or top-dose-only effect; note: potency is the fitted concentration of half-maximal effect; nearly all actives have a fitted effect of over 60% in size
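Compound is pinned into ATP-containing buffer (10 uM ATP, imidazole pH 7.2, 7 mM MgCl2). Kinase-Glo luciferase reagent is then added. Light output is recorded following an 8-min room-temperature incubation.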
An asterisk follows results filed as active; ? = inconclusive; / = not tested or not shown. Only some compounds are listed: those with a hit (about 1.2% of all), similar ones and a draw of the others. % is set by controls: 0 for no effect and ±100 for the full control effect.

SMILES	KCNH2 3.1 inh	hERG WT inh	KinaseGlo FLuc
CN(C(=S)NC(=O)c1ccc(Cl)cc1)C1CCCCC1	-15.0	-73.7*	/
O=C(COC(=O)c1cncc(Br)c1)Nc1nnc(-c2ccccc2)o1	17.0	-72.3*	/
CCOc1ccccc1N1CC(C(=O)Nc2ccc(S(=O)(=O)N3CCCCC3)cc2)CC1=O (configuration not stated)	-8.0	-10.2	/
CC(=O)c1c(C)[nH]c(C(=O)CN2C(=O)NC3(CCCCC3)C2=O)c1C	-5.4	-6.4	/
CN(Cc1cn(C)nc1-c1ccc(Oc2ccccc2)cc1)Cc1cnc2ccccn12	-31.5	1.8	0.9%
CCC(=O)c1ccc(OCC(O)CN2CCN(C(c3ccccc3)c3ccccc3)CC2)cc1 (configuration not stated)	-97.9*	-87.9*	-2.8%
O=C(CSc1nnc(-c2cccnc2)n1CCN1CCCCC1)Nc1cccc(Cl)c1	-87.2*	7.6	4.0%
CC(C)N(C(=O)COC(=O)CNS(=O)(=O)c1ccccc1F)c1ccccc1	2.0	-3.8	5.5%
O=C(NCc1ccco1)c1cccc(NS(=O)(=O)c2cccc(F)c2)c1	10.0	-1.4	2.0%
COc1ccc(Cl)cc1NC(=O)CN(C)C(=O)CN1C(=O)NC(C)(C)C1=O	-2.5	14.5	/
COc1ccc(Cl)cc1S(=O)(=O)n1ccnc1C(C)C	-82.7*	1.5	11.0%
CCCCCCCNC(=O)C1(CC2CC(c3ccc(Cl)cc3)=NO2)CCN(C(=O)CCCCCBr)CC1 (configuration not stated)	-82.6*	-88.8*	/
CC(=O)NCCC(=O)Nc1cc(S(=O)(=O)N2CCCCC2)ccc1Oc1ccccc1	-16.8	-70.7*	/
O=C(NCc1ccccc1)N1CCN(c2ccccc2)CC1	-17.0	-6.8	/
COc1cccc(NC(=O)CN(C)C(=O)c2cccc(NS(=O)(=O)c3ccc(Br)cc3)c2)c1	5.9	-5.2	/
O=C(/C=C/c1cc([N+](=O)[O-])ccc1OC(F)F)Nc1cccc(OC(F)F)c1	-3.5	-158.3*	2.1%
O=C(COC(=O)c1ccc[nH]c1=O)Nc1cc(S(=O)(=O)N2CCCCCC2)ccc1Cl	4.3	3.5	/
O=C(Nc1ccnn1C1CCN(CCCC2CCCC2)CC1)c1ccccc1	12.8	?	/
NS(=O)(=O)c1ccc(CNC(=O)c2cc(-c3cccnc3)nc3ccccc23)cc1	-159.1*	0.2	/
O=c1c2ccccc2nc2c3ccccc3cnn12	-0.3	-19.4	-7.5%
CCN(CC)c1ccc2cc(-c3nnc(-c4ccncc4)o3)c(=O)oc2c1	?	-93.3*	0.4%
CC(C)(C)c1ccc(C(=O)N/C(=C\c2cccs2)C(=O)N2CCOCC2)cc1	-10.3	-16.1	/
O=C(NCc1cc2ccccc2[nH]1)c1ccccc1F	10.0	-7.2	/
CCOC(=O)C1CCN(S(=O)(=O)c2ccc3c(c2)NC(=O)C(C)C(=O)N3)CC1 (configuration not stated)	5.0	-0.9	/
OC1(c2ccccc2)CC(c2ccccc2)c2ccccc2O1 (configuration not stated)	-2.4	-7.1	/
SMILES	KCNH2 3.1 inh	hERG WT inh	KinaseGlo FLuc
COc1ccc2nc(SCC(=O)N3CCCCCC3)c(C#N)cc2c1	-88.3*	2.6	-2.1%
Cc1ccc(N(C)C(=O)C2CCCN2S(=O)(=O)c2cccc3nsnc23)cc1 (configuration not stated)	-1.1	-0.9	/
CN1C(=O)C(=O)/C(=C(/O)c2ccccc2)C1c1ccc(Br)cc1 (configuration not stated)	7.9	-0.6	/
N#C/C(=C\c1ccc([N+](=O)[O-])cc1)C(=O)NCCCn1ccnc1	9.6	1.9	/
CCc1ccccc1OCCCOc1ccc(OC)cc1	-99.2*	-1.4	-0.8%
OC(COc1ccc(OCC(O)CN2CCN(Cc3ccccc3)CC2)cc1)CN1CCN(Cc2ccccc2)CC1 (configuration not stated)	33.7	1.4	/
CCc1c2c(nc3cccc(SC)c13)COC2	/	/	-4.8%
Cc1ccc(C(=O)CSc2nnc(COc3ccccc3)o2)cc1	-10.3	9.4	-0.2%
CCCCN1C2=NCCCN2c2ccccc21	-7.1	1.0	-5.6%
Cc1ccc(NC(=S)N2CCN(S(C)(=O)=O)CC2)cc1C	-8.8	4.6	/
COc1ccc(C(=O)NC(=S)Nc2ccc3oc(=O)ccc3c2)cc1OC	-98.7*	-3.0	-2.1%
Cn1c(SCC(=O)Nc2ccccc2Oc2ccccc2)nnc1C1CC1	0.5	-110.0*	/
COc1ccc(OC2CCN(C(=O)Nc3ccc(C)cc3)CC2)cc1	12.3	-2.6	/
N=c1c(C(=O)NCc2ccco2)cc2c(=O)n3ccccc3nc2n1Cc1ccccc1	-12.3	-8.2	-0.3%
